Results from PubChem BioAssay (EPA / NIEHS).
Records with an inconclusive call do not appear. Calls of active or inactive are those of the source. How the source made its calls, unless noted: active means hit-call score of the fitted dose curve at least 0.9, where 1 is the maximum; inactive means score below 0.9.

Key:
[1] = molecular target: human Vitamin D Receptor (VDR), VDR (gene 7421) (UniProt P11473); experiment: ATG_VDR_TRANS: Attagene TRANS-FACTORIAL HepG2 Assay for human Vitamin D Receptor (VDR) (AID 2283022; active means hit-call score of the fitted dose curve at least 0.9, where 1 is the maximum)
Chain of human Vitamin D Receptor (VDR), VDR (gene 7421) (P11473 whole entry, looked up, the tested form may be a part): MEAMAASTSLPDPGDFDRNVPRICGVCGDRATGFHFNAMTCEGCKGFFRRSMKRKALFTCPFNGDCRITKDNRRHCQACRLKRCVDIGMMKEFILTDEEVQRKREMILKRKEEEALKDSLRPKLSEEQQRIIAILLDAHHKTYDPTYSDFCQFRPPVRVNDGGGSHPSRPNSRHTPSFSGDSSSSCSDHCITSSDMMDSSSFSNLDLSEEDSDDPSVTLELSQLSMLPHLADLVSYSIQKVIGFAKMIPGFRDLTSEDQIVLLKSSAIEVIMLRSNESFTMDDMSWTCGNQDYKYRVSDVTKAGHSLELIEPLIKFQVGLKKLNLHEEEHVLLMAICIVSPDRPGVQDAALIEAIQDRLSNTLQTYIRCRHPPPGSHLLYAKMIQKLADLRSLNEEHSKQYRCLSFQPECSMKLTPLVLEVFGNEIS
Outline: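 HepG2 cells were transiently transfected with multiple GAL4-UAS reporter units, so signal reflects exogenous chimeric receptor-Gal4 activity. After 24 h compound exposure, reporter mRNA was measured by RT-PCR, fluorescent labelling and capillary electrophoresis, fitted for gain of signal versus DMSO.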

[2] = BSK_3C_SRB: Viability Assessment in the BioMAP Diversity Plus: 3C Assay (AID 2283023); settings: primary human endothelial cells (HUVEC);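 further: fitted both ways against DMSO so a hit may be signal rise or drop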
Outline: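 Primary human umbilical vein endothelial cells in the 3C system were read 24 h after compound dosing. Total protein was stained with 0.1% sulforhodamine B after 10% TCA fixation and read at 560 nm, with bidirectional fitting against DMSO as baseline.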

[3] = BSK_3C_Vis: BioMAP Diversity Plus: 3C Assay for Morphology Visualization (AID 2283025); settings: primary human endothelial cells (HUVEC);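 further: fitted both ways so gain or loss versus DMSO counts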;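 on AC50: light microscopy image of cell morphology used as background control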
Outline: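 HUVEC, 3C system; light microscopy of morphology at 24 h post-dose. Bidirectional fit vs DMSO baseline. Secondary readout, background-control function.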

[4] = read-out: Pselectin, SELP (gene 6403); experiment: BSK_4H_Pselectin: BioMAP Diversity Plus: 4H Assay for Pselectin Biomarker Activity (AID 2283026); settings: primary human endothelial cells (HUVEC); actives raise or lower the signal
Outline: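 HUVEC, 24 h chemical exposure; P-selectin read by ELISA. Bidirectional curve fit vs DMSO baseline; gain or loss of signal scored.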

[5] = BSK_BE3C_SRB: Viability Assessment in the BioMAP Diversity Plus: BE3C Assay (AID 2283028); settings: primary human bronchial epithelial cells;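 on AC50: fitted both ways so AC50 may mark signal gain or loss versus DMSO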
Outline: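 Human primary bronchial epithelial cells were exposed to test chemicals for 24 h. Total protein in parallel cultures was then measured by staining with 0.1% sulforhodamine B after 10% TCA fixation, with absorbance read at 560 nm. Activity was fitted bidirectionally against DMSO.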

[6] = read-out: Thrombomodulin, THBD (gene 7056); experiment: BSK_3C_Thrombomodulin: BioMAP Diversity Plus: 3C Assay for Thrombomodulin Biomarker Activity (AID 2283029); settings: primary human endothelial cells (HUVEC); actives raise or lower the signal
Outline: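 HUVEC, 3C conditions; compound 24 h; thrombomodulin by ELISA; bidirectional curve fit vs DMSO baseline; parallel SRB total-protein staining for cytotoxicity.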

[7] = read-out: Urokinase-type plasminogen activator receptor (uPAR), PLAUR (gene 5329); experiment: BSK_4H_uPAR: BioMAP Diversity Plus: 4H Assay for Urokinase-type plasminogen activator receptor (uPAR) Biomarker Activity (AID 2283030); settings: primary human endothelial cells (HUVEC); actives raise or lower the signal
Outline: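 Primary human umbilical vein endothelial cells were exposed to chemical for 24 h before cell-surface uPAR was quantified by ELISA. Activity was fitted bidirectionally against the DMSO negative control baseline.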

[8] = read-out: Vascular endothelial growth factor receptor 2 (Homo sapiens) (UniProt P35968); experiment: BSK_4H_VEGFRII: BioMAP Diversity Plus: 4H Assay for Vascular endothelial growth factor receptor 2 (VEGFR2) Biomarker Activity (AID 2283031); settings: primary human endothelial cells (HUVEC); actives raise or lower the signal;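 on AC50: cell-surface VEGFR2 protein level quantified by ELISA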
Outline: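 Primary human umbilical vein endothelial cells in the BioMAP 4H system were dosed with test chemical, and 24 h later VEGFRII was measured by ELISA. Activity was fitted bidirectionally against DMSO as negative control and baseline.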

[9] = read-out: Human Leukocyte Antigen - DR isotype (HLADR), HLA-DRA (gene 3122); experiment: BSK_BE3C_HLADR: BioMAP Diversity Plus: BE3C Assay for Human Leukocyte Antigen - DR isotype (HLADR) Biomarker Activity (AID 2283032); settings: primary human bronchial epithelial cells; actives raise or lower the signal
Outline: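 Primary human bronchial epithelial cells (BE3C); 24 h chemical exposure; HLA-DR by ELISA; bidirectional curve fit vs DMSO baseline.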

[10] = read-out: Vascular cell adhesion molecule 1 (VCAM1), VCAM1 (gene 7412); experiment: BSK_4H_VCAM1: BioMAP Diversity Plus: 4H Assay for Vascular cell adhesion molecule 1 (VCAM1) Biomarker Activity (AID 2283033); settings: primary human endothelial cells (HUVEC); actives raise or lower the signal
Outline: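 HUVEC, 24 h post-dose; VCAM-1 by ELISA. Bidirectional curve fit vs DMSO baseline. Parallel SRB total-protein stain (0.1% SRB after 10% TCA fixation, 560 nm) for cytotoxicity.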

[11] = read-out: Interferon-gamma inducible Protein 10 (IP10), CXCL10 (gene 3627); experiment: BSK_BE3C_IP10: BioMAP Diversity Plus: BE3C Assay for Interferon-gamma inducible Protein 10 (IP10) Biomarker Activity (AID 2283034); settings: primary human bronchial epithelial cells; actives raise or lower the signal
Outline: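 ELISA readout of IP-10 in BE3C system: primary human bronchial epithelial cells, 24 h post-dosing; bidirectional curve fit vs DMSO baseline.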

[12] = read-out: Monokine induced gamma interferon (MIG), CXCL9 (gene 4283); experiment: BSK_BE3C_MIG: BioMAP Diversity Plus: BE3C Assay for Monokine induced gamma interferon (MIG) Biomarker Activity (AID 2283035); settings: primary human bronchial epithelial cells; actives raise or lower the signal
Outline: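 Dose cells (human primary bronchial epithelial), incubate 24 h, quantify MIG by ELISA, then fit concentration–response in both directions relative to DMSO control.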

[13] = read-out: Transforming growth factor beta 1 (TGFb1), TGFB1 (gene 7040); experiment: BSK_BE3C_TGFb1: BioMAP Diversity Plus: BE3C Assay for Transforming growth factor beta 1 (TGFb1) Biomarker Activity (AID 2283036); settings: primary human bronchial epithelial cells; actives raise or lower the signal
Outline: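 Read-out: ELISA for TGF-b1 in primary human bronchial epithelial cultures, 24 h post-dose. Bidirectional curve fitting vs DMSO control; gain or loss of signal both scored.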

[14] = read-out: Plasminogen activator inhibitor-1 (PAI1), SERPINE1 (gene 5054); experiment: BSK_BE3C_PAI1: BioMAP Diversity Plus: BE3C Assay for Plasminogen activator inhibitor-1 (PAI1) Biomarker Activity (AID 2283037); settings: primary human bronchial epithelial cells; actives raise or lower the signal
Outline: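 ELISA read-out of PAI-1 from human bronchial epithelial primary cells, 24 h post-dosing; bidirectional curve fit vs DMSO baseline, gain or loss of signal scored.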

[15] = read-out: urokinase plasminogen activator (uPA), PLAU (gene 5328); experiment: BSK_BE3C_uPA: BioMAP Diversity Plus: BE3C Assay for urokinase plasminogen activator (uPA) Biomarker Activity (AID 2283038); settings: primary human bronchial epithelial cells; actives raise or lower the signal
Outline: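 Human primary bronchial epithelial cells were exposed to chemical for 24 h, then uPA levels were measured by ELISA. Responses were fitted bidirectionally against DMSO as negative control and baseline. Parallel SRB staining of total protein gauged overt cytotoxicity.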

[16] = read-out: Urokinase-type plasminogen activator receptor (uPAR), PLAUR (gene 5329); experiment: BSK_BE3C_uPAR: BioMAP Diversity Plus: BE3C Assay for Urokinase-type plasminogen activator receptor (uPAR) Biomarker Activity (AID 2283039); settings: primary human bronchial epithelial cells; actives raise or lower the signal
Outline: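 ELISA readout of uPAR on human lung primary bronchial epithelial cells, 24 h post-dosing. Bidirectional curve fit relative to DMSO vehicle baseline; gain or loss of signal both scored.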

[17] = read-out: Interleukin-6 (IL6), IL6 (gene 3569); experiment: BSK_CASM3C_IL6: BioMAP Diversity Plus: CASM3C Assay for Interleukin-6 (IL6) Biomarker Activity for (AID 2283040); settings: primary human coronary artery smooth muscle cells; actives raise or lower the signal
[18] = read-out: Tissue plasminogen activator (tPA), PLAT (gene 5327); experiment: BSK_BE3C_tPA: BioMAP Diversity Plus: BE3C Assay for Tissue plasminogen activator (tPA) Biomarker Activity (AID 2283041); settings: primary human bronchial epithelial cells; actives raise or lower the signal
Outline: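 ELISA read-out of tPA on human primary bronchial epithelial cells, 24 h post-dosing; bidirectional fit vs DMSO negative control/baseline.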

[19] = read-out: Matrix Metallopeptidase 1 (MMP1), MMP1 (gene 4312); experiment: BSK_BE3C_MMP1: BioMAP Diversity Plus: BE3C Assay for Matrix Metallopeptidase 1 (MMP1) Biomarker Activity (AID 2283024); settings: primary human bronchial epithelial cells; actives raise or lower the signal
Outline: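 ELISA read-out of MMP1 in human lung bronchial epithelial primary cultures, 24 h post-dose; bidirectional curve fit vs DMSO baseline, gain or loss of signal scored.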

[20] = BSK_4H_SRB: Viability Assessment in the BioMAP Diversity Plus: 4H Assay (AID 2283027); settings: primary human endothelial cells (HUVEC);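 further: cells exposed to compound for 24 h before staining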
Outline: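 HUVEC, 24 h post-dose; 10% TCA fix, 0.1% SRB stain, A560 nm. Total protein = overt cytotoxicity, parallel to biomarker read. Bidirectional fit vs DMSO baseline.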

Measured: AC50

CN(C)C(=O)NC1(c2ccccc2)CCN(CC[C@@]2(c3ccc(F)c(F)c3)CN(C(=O)c3ccccc3)CCO2)CC1
inactive: [1] | [2] | [3] | [4] | [5] | [6] | [7] | [8] | [9] | [10] | [11] | [12] | [13] | [14] | [15] | [16] | [17] | [18]

OCC(O)CO
inactive: [2] | [19] | [3] | [4] | [20] | [5] | [6] | [7] | [8] | [9] | [10] | [11] | [12] | [13] | [14] | [16] | [17] | [18]

Nc1nc(Cl)nc2c1ncn2[C@H]1C[C@H](O)[C@@H](CO)O1
active: [3] 38.6 µM | [7] 18.5 µM | [8] 2.65 µM
inactive: [2] | [19] | [4] | [20] | [5] | [6] | [9] | [10] | [11] | [12] | [13] | [14] | [16] | [17] | [18]

Cc1c(C)c2c(c(C)c1O)CCC(C)(COc1ccc(CC3SC(=O)NC3=O)cc1)O2 (stereo not drawn)
inactive: [1] | [6] | [8] | [17]
active: [2] 17.3 µM | [3] 20 µM | [4] 14 µM | [5] 28.4 µM | [7] 28.6 µM | [9] 15.2 µM | [10] 31.8 µM | [11] 14.2 µM | [12] 31.8 µM | [13] 26.2 µM | [14] 14.7 µM | [15] 15.3 µM | [16] 29.6 µM | [18] 9.19 µM

Cc1ccc(C(C)(C)C)c(O)c1
active: [6] 31.3 µM
inactive: [1] | [2] | [3] | [4] | [20] | [5] | [7] | [8] | [10] | [11] | [12] | [13] | [14] | [16] | [17] | [18]

CC(C)COC(=O)CCCCC(=O)OCC(C)C
inactive: [1] | [2] | [3] | [4] | [20] | [5] | [6] | [7] | [8] | [9] | [10] | [11] | [12] | [13] | [14] | [16] | [17] | [18]

CC(C)c1cccc(C(C)C)c1NC(=O)NS(=O)(=O)c1cc(C(C)(C)O)co1
inactive: [1] | [2] | [3] | [4] | [5] | [6] | [7] | [8] | [10] | [11] | [12] | [13] | [14] | [16] | [17] | [18]
